Screens (PubChem BioAssay)
A selection: hits, their analogues and other compounds. The true share with any hit is near 2.4%.
POLB inh: inhibitors of human DNA polymerase beta; Potency, µM (doses to about 114 µM), for inactives: at the top dose activity change, negative = inhibition, usual class: inhibitors; Pol beta primer extension/strand displacement, fluorescence kinetic; actives 1.3% (n = 340,000); P06746; note: potency is the fitted concentration of half-maximal effect; % is set by controls: 0 for no effect and ±100 for the full control effect
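10 nM enzyme + cpd, 15 min RT; start with substrate 50 nM final; read 0 min and after 10 min RT. Corrected, normalized data; 4-parameter Hill curve fit.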
Pol kappa inh-1: DNA polymerase kappa (human) inhibition; Potency, µM (highest dose often 107 µM), inactives show at the top dose activity, negative = inhibition, usual class: inhibitors; Q9UBT6; actives 0.53% (n = 400,000); purified Pol kappa, fluorescent DNA synthesis assay, 10 min; note: potency is the fitted concentration of half-maximal effect; % is set by controls: 0 for no effect and ±100 for the full control effect
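Here, compound and 10 nM enzyme are combined for 15 min at room temperature; adding 50 nM substrate (final) starts DNA synthesis, tracked by fluorescence at 0 and 10 min against buffer-only wells.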
Pol iota inh: DNA polymerase iota (human) inhibition; Q9UNA4; Pol iota fluorescent replication assay, 10 min; Potency, µM (series often up to 115 µM), without a hit: at the highest dose activity, negative = inhibition, most hits filed as inhibitors; actives 1% (n = 390,000); note: potency is the fitted concentration of half-maximal effect
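Fluorescent replication assay read twice, at 0 min and 10 min after adding 50 nM (final) substrate. Enzyme (10 nM) and compounds were first incubated 15 min at room temperature; enzyme-free buffer wells were negative controls.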
WRN helicase inh: WRN helicase (human) inhibition | Q14191 | WRN helicase unwinding, fluorescent forked duplex, kinetic | Potency, µM (top dose mostly 114 µM), without a hit: at the top dose activity change, negative = inhibition, actives largely listed as inhibitors | actives 0.46% (n = 360,000) | AID 651768; note: potency is the fitted concentration of half-maximal effect; % is set by controls: 0 for no effect and ±100 for the full control effect; nearly all actives have a fitted effect of over 55% in size
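Enzyme (20 nM final) and test compound sit together 15 min at room temperature before substrate addition. Substrate is a single-forked duplex oligonucleotide (100 nM) labelled with fluorophore and quencher, with 2 mM ATP; helicase unwinding raises red fluorescence, read kinetically.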
Pol eta inh-1: DNA polymerase eta (human) inhibition; AID 588591; actives 1.2% (n = 390,000); Potency, µM (series often up to 114 µM), for inactives: at the top dose activity change, negative = inhibition, actives largely listed as inhibitors; recombinant Pol eta, fluorescent DNA replication assay; Q9Y253; note: potency is the fitted concentration of half-maximal effect; % is set by controls: 0 for no effect and ±100 for the full control effect
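Fluorescent replication assay: 50 nM final substrate added after a 15 min room-temperature compound preincubation with 10 nM enzyme. Signal taken at 0 min and again at 10 min.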
FEN1 inhibitor: human FEN1 inhibition; actives 0.35% (n = 390,000); Recombinant FEN1 flap cleavage, fluorescence, 15 min; AID 588795; P39748; Potency, µM (doses to about 114 µM), for inactives: top-dose activity change, negative = inhibition, usual class: inhibitors; note: potency is the fitted concentration of half-maximal effect; % is set by controls: 0 for no effect and ±100 for the full control effect; nearly all actives have a fitted effect of over 65% in size
Target sequence (P39748 whole entry, looked up): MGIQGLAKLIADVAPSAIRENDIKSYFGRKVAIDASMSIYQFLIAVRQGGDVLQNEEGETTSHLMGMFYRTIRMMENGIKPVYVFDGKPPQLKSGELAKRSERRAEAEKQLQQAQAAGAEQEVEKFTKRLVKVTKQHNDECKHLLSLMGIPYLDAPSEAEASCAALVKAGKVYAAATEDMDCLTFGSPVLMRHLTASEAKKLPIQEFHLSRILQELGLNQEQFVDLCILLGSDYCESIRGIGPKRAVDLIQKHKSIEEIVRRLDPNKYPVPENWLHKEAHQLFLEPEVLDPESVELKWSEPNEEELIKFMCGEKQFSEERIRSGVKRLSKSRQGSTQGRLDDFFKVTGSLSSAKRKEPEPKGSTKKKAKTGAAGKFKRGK
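Steps: FEN1 (10 nM) dispensed; compound added by pin tool; 15 min at room temperature; substrate added to 50 nM final; reads at 0 min and 15 min; data normalized and fitted (four-parameter Hill).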
GALK confirm: galactokinase (human) inhibition, confirmation; actives 70% (n = 150); Potency, µM (titrated, usually from 115 µM), for inactives: top-dose activity, negative = inhibition, hits mostly inhibitors; shares compounds with Pol eta inh-1; purified GALK, Kinase-Glo ATP depletion luminescence
GALK redox cs: generates H2O2 by redox cycling, flagging GALK artifacts; actives 40% (n = 150); AID 2035; shares compounds with Pol eta inh-1; Potency, µM (top dose mostly 115 µM), for the others: top-dose activity change, negative = H2O2 signal, usual class: inhibitors; Phenol red-HRP H2O2 redox cycling, absorbance 600 nm
HEK293 viability: counter-screen for GALK inhibitors: HEK293 cell cytotoxicity; Potency, µM (titrated, usually from 46.1 µM), inactives show at the top dose activity change, negative = cytotoxicity, most hits filed as inhibitors; shares compounds with Pol eta inh-1; HEK-293 viability, ATP luminescence (CellTiter-Glo), 24/48 h; actives 10% (n = 170); AID 2547; note: potency is the fitted concentration of half-maximal effect; % is set by controls: 0 for no effect and ±100 for the full control effect
Pol kappa inh-2: Pol kappa (human) inhibition, cherry-pick confirmation | shares compounds with Pol eta inh-1 | purified Pol-kappa, fluorescent strand-displacement substrate | Potency, µM, actives largely listed as inhibitors | actives 76% (n = 920); note: potency is the fitted concentration of half-maximal effect
Pol eta inh-2: confirmation of human DNA polymerase eta inhibitors | AID 720502 | shares compounds with Pol eta inh-1 | Pol eta primer extension, TAMRA/BHQ fluorescence, 10 min | actives 64% (n = 2,600) | Potency, µM, actives largely listed as inhibitors; note: potency is the fitted concentration of half-maximal effect
* marks the source's active call; other numbers are inactive results; ? = inconclusive; . = not tested or not shown; [ ] = dose if it differs, or a comment. Calls come from the whole dose curve; as a rule, active = well fitted curve in the direction sought with a large enough effect; inconclusive = small, poorly fitted or top-dose-only effect, or another doubt; inactive = no such curve, though single readings can be large; an effect the other way counts as inactive or inconclusive.

SMILES	POLB inh	Pol kappa inh-1	Pol iota inh	WRN helicase inh	Pol eta inh-1	FEN1 inhibitor	Pol eta inh-2	others
CCc1nnc(NC(=O)CSc2nccn2Cc2ccc(Cl)cc2)s1	1%	-7%[60.1 µM]	-7%	.	.	12%	.
N#C/C(=C/c1ccc(Cl)cc1)c1nc(-c2ccc(Br)cc2)cs1	-8%	-24%	?	.	-11%	-2%	.
CCCCc1nn2c(=O)cc(COC(=O)C(C)Oc3ccccc3)nc2s1 (centres undefined)	2%	41%	4%	.	-11%	5%	.
CC(=O)NNC(=O)CSc1nnc(-c2ccccc2)c(-c2ccccc2)n1	0%	?	?	-24%	14µM*	?	7.6*	Pol kappa inh-2=19*
N#C/C(=C\c1cccnc1)C(=O)Nc1ccccc1[N+](=O)[O-]	-13%	-32%	-28%	-8%[11.6 µM]	32µM*	?	76*	Pol kappa inh-2=?
Cc1ccc(NC(=O)c2cccc(C(=O)Nc3ccc(C)cc3C(=O)O)c2)c(C(=O)O)c1	-12%	-37%	-20%	-13%[11.6 µM]	?	?	?	Pol kappa inh-2=15*
O=C(N/N=C/c1ccoc1)c1ccccc1Br	-15%	-13%	?	-5%	-23%	-10%	.
COc1ccccc1/C=C1/C(=O)N(c2ccccc2)N=C1C	1%	-6%	?	-8%	13%	?	.
O=C(/C=C/c1ccc([N+](=O)[O-])cc1)Nc1cccc(C(=O)Nc2ccccc2C(=O)O)c1	?	-15%	?	32µM*	28µM*	?	24*
CC1=C(c2ccc(C(C)C)cc2)S(=O)(=O)N=C1N1CCC(C(=O)NCc2ccco2)CC1	-2%	2%	19%	.	.	-1%	.
O=C(Nc1nnc(-c2ccccc2F)s1)C1CCCO1 (centres undefined)	32µM*	?	50µM*	-24%[57.1 µM]	14µM*	1%	?
CC1(C)Cc2c(C#N)c(N)n(-c3ccccc3)c(=S)c2CO1	-1%	-20%	70%	0%	-8%	-2%	.
O=[N+]([O-])c1ccc(O)c(C=NNc2ccc(S(=O)(=O)O)cc2)c1	.	?	22µM*	-29%	6.3µM*	-2%	54*	Pol kappa inh-2=21*
Cc1ccc(S(=O)(=O)c2cnc(SCC(=O)Nc3cccc(Cl)c3)nc2N)cc1C	4%	6%	?	.	-22%	-11%	.
Cc1cc(Nc2cccc(Br)c2)n2c(nc3ccccc32)c1C#N	20%	-6%	11%	.	-8%	-3%	.
